High-throughput results as filed in PubChem BioAssay.
aSyn yeast inh = qHTS of alpha-syn Inhibitors | Yeast expressing alpha-synuclein, growth rescue, BacTiter-Glo, 24 h | Potency, µM (titrated, usually from 46.1 µM), actives largely listed as activators | hit rate 0.14% among 370,000 | AID 652106, 2013; note: nearly all actives have a fitted effect of over 65% in size
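Readout is rescue of growth in alpha-synuclein-expressing yeast, so inhibitors of toxicity appear as activators. Growth after 24 hr at 30 deg C in galactose medium is quantified by luminescence.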
FUS suppressor = qHTS for Suppressors of FUS Proteinopathy: Primary screen using FUS-linked yeast assay. S. cerevisiae FUS-expressing, growth rescue, OD600, 24 h. Potency, µM (series often up to 76.6 µM), actives largely listed as activators. hit rate 0.24% among 390,000; note: nearly all actives have a fitted effect of over 55% in size
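Read-out: OD at 600 nm after 24hr at 30C, reporting rescue of FUS-induced yeast toxicity. Cells at OD 0.005 in galactose (2%) minimal medium; compounds tested in a dilution series; CP55940 titration from 92uM final as control.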
TDP-43 yeast inh = qHTS of TDP-43 Inhibitors; Potency, µM (highest dose often 46.1 µM), usual class: activators; AID 652104, 2013; TDP-43 expressing yeast growth rescue, BacTiter-Glo, 24 h; hit rate 1.8% among 410,000; note: nearly all actives have a fitted effect of over 50% in size
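Cell-based yeast growth screen: TDP-43 expression induced in galactose, inoculum OD600=0.02 after raffinose pregrowth to mid-log. Read-out BacTiter-Glo luminescence at 24 hr, 30 deg C; inhibition of toxicity seen as signal increase.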
Abeta yeast res = qHTS for compounds that reverse cellular toxicity of Amyloid beta (A-beta) peptide in yeast: Primary Screen. yeast expressing A-beta42, growth rescue, OD600, 48 h; response scale: 0% DMSO, 100% iron-clioquinol control. Potency, µM (series often up to 46.1 µM), most hits filed as activators. hit rate 0.063% among 410,000; note: nearly all actives have a fitted effect of over 55% in size
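Yeast A-beta toxicity model in growth medium with pinned compounds, 48 h at 30 C; growth read as absorbance at 600 nm. Normalized to FeCl3/clioquinol equimolar mix (positive) and DMSO (negative).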
A number is an active result; [ ] = dose if it differs, or a comment. The list is not random: actives were taken first. Their share in the collection is about 2.1%. Calls come from the whole dose curve; as a rule, active = well fitted curve in the direction sought with a large enough effect; inconclusive = small, poorly fitted or top-dose-only effect, or another doubt; inactive = no such curve, though single readings can be large; an effect the other way counts as inactive or inconclusive.

`Cc1cccc(N2CCN(C(=O)c3c(C)oc4ncnc(N5CCOCC5)c34)CC2)c1C` gave FUS suppressor inactive, TDP-43 yeast inh 20µM and Abeta yeast res inactive.
Screening CCOc1ccc(OCC)c(NS(=O)(=O)c2cccc3nsnc23)c1 returned aSyn yeast inh inactive, FUS suppressor inactive, TDP-43 yeast inh 13µM and Abeta yeast res inactive.
N#Cc1ncc(Cc2ccccc2)nc1C#N was read as aSyn yeast inh inactive, FUS suppressor inactive, TDP-43 yeast inh 14µM and Abeta yeast res inactive.
For COc1ccc([C@@H]2CC(=O)c3c(O)cc(O)cc3O2)cc1O the results were aSyn yeast inh inactive, FUS suppressor inactive, TDP-43 yeast inh inactive and Abeta yeast res inactive.
CC(=O)/C=C\c1ccccc1OC(=O)c1cc2ccccc2oc1=O was read as aSyn yeast inh inactive, FUS suppressor inactive, TDP-43 yeast inh inactive and Abeta yeast res inactive.
COc1ccccc1OCC(=O)NCc1nc(-c2ccc(Cl)cc2)no1 was read as FUS suppressor inactive, TDP-43 yeast inh inactive and Abeta yeast res inactive.
For CCOc1ccc(/C=C/c2nc(C#N)c(N3CCC(C)CC3)o2)cc1 the results were FUS suppressor inactive, TDP-43 yeast inh inconclusive and Abeta yeast res inactive.
O=C1CN(C(=O)COc2ccc(Cl)cc2Cl)C(c2ccccc2)c2cc(F)ccc2N1 (stereo not given) was read as FUS suppressor 32µM, TDP-43 yeast inh inactive and Abeta yeast res inactive.
For CCCC1CCC2(CCCN2CCOC(=O)Nc2ccc(Br)cc2)CC1 (stereo not given) the results were FUS suppressor inactive.
CC(C)CNC(=O)OCc1cn(Cc2cc(F)ccc2F)nn1 was read as FUS suppressor inactive.
Screening O=C(Cc1ccc(OCC2CCCCC2)cc1)NO returned aSyn yeast inh 22.4µM.
Cc1ccc(OCC(=O)Nc2cc(-c3cccc(C)c3)nn2-c2ccccc2)cc1 was read as FUS suppressor inactive, TDP-43 yeast inh inactive and Abeta yeast res inactive.
`O=C(CSc1ccc(F)cc1)N1CCC(c2nc3ccccc3s2)CC1` gave aSyn yeast inh inactive, FUS suppressor inactive, TDP-43 yeast inh 22.4µM and Abeta yeast res inactive.
`Cc1ccc(NC(=S)c2nc3ccccc3[nH]2)c(C)c1` gave aSyn yeast inh inactive, FUS suppressor inactive, TDP-43 yeast inh 17.8µM and Abeta yeast res inconclusive.
For O=C(Nc1nc(-c2cccs2)c(-c2ccccc2)s1)c1ccco1 the results were aSyn yeast inh inactive, FUS suppressor inactive, TDP-43 yeast inh 13µM and Abeta yeast res inactive.
For CC[N+](C)(C)c1ccc(/C=C/c2ccc3ccccc3n2)cc1 the results were aSyn yeast inh inactive.
Cc1cc(C)cc(NC(=S)NCc2ccc3[nH]c4c(c3c2)CCCC4)c1 was read as aSyn yeast inh inactive, FUS suppressor inconclusive, TDP-43 yeast inh inactive and Abeta yeast res inconclusive.
For CCCCc1ccc(NC(=O)CC(C)(C)C)cc1 the results were aSyn yeast inh inactive, FUS suppressor inactive, TDP-43 yeast inh 20µM and Abeta yeast res inactive.
`O=C(NCc1ccc(Cl)cc1)c1cc(-c2cccs2)on1` gave aSyn yeast inh inactive, FUS suppressor inactive, TDP-43 yeast inh inactive and Abeta yeast res inactive.
`Clc1ccc([C@H]2OC[C@@]3(CNC4CCCCC4)CS[C@H](c4ccc(Cl)cc4)N23)cc1` gave FUS suppressor inactive.
`CC(Oc1cc2oc(=O)cc(-c3ccccc3)c2cc1Cl)C(=O)NCC1CCC(C(=O)O)CC1` (stereo not given) gave aSyn yeast inh inactive, FUS suppressor inactive, TDP-43 yeast inh inactive and Abeta yeast res inactive.
Cc1nc(N2CCCC2)c2c(C(=O)N3CCN(c4cccc(C)c4C)CC3)c(C)oc2n1 was read as FUS suppressor inactive, TDP-43 yeast inh inconclusive and Abeta yeast res inactive.
COc1ccc(-c2cc(C3CCN(c4ccc(C(C)=O)cc4[N+](=O)[O-])CC3)[nH]n2)cc1 was read as aSyn yeast inh inactive, FUS suppressor inactive, TDP-43 yeast inh inactive and Abeta yeast res inconclusive.
`CCCCN1C[C@@H](COCc2ccccc2)Oc2cccc(F)c2S1(=O)=O` gave FUS suppressor inactive.
Screening COc1ccc(C(=O)NNC(=S)NC(=O)C(C)(C)C)cc1 returned aSyn yeast inh inconclusive, FUS suppressor inactive, TDP-43 yeast inh inactive and Abeta yeast res 5.6µM.
Screening COc1ccc(CCNC(=O)c2ccc(CS(=O)(=O)c3ccc(Cl)cc3)o2)cc1OC returned aSyn yeast inh inactive, FUS suppressor inactive, TDP-43 yeast inh inactive and Abeta yeast res inactive.
Screening COc1ccc(C2=NOC(Cn3nc(C(=O)NCc4cccs4)cc3-c3ccccc3)C2)cc1 (stereo not given) returned aSyn yeast inh inactive, FUS suppressor inactive, TDP-43 yeast inh inconclusive and Abeta yeast res inactive.
Cc1cc(/C=C/c2c(C)cnc3ccccc23)ccc1N(C)C was read as aSyn yeast inh inactive.
Screening Cc1ccccc1N1CC(c2nc3ccccc3n2CCC2CCCCC2)CC1=O (stereo not given) returned FUS suppressor inconclusive, TDP-43 yeast inh 22µM and Abeta yeast res inactive.
`Cc1csc(NC(=O)c2cc3c(s2)CCCC3)n1` gave aSyn yeast inh inactive, FUS suppressor inactive, TDP-43 yeast inh 28µM and Abeta yeast res inactive.
For COc1ccc(-c2cc(NC=O)c3ncc(-c4cccc(OC)c4)n3c2)cc1 the results were aSyn yeast inh inactive, FUS suppressor inactive, TDP-43 yeast inh 10µM and Abeta yeast res inactive.
For CSc1ccc(C(=S)N2CCCCCC2)cc1 the results were aSyn yeast inh inactive, FUS suppressor inactive, TDP-43 yeast inh 11µM and Abeta yeast res inconclusive.
For CCOc1ccccc1CNC(=O)c1cc2n(n1)CCCN(Cc1ccc(C)cc1)C2=O the results were FUS suppressor inconclusive, TDP-43 yeast inh 35µM and Abeta yeast res inconclusive.
Screening Cc1cc(C)nc(SCc2nnc(SCc3ccccc3Cl)o2)n1 returned aSyn yeast inh inactive, FUS suppressor inactive, TDP-43 yeast inh 16µM and Abeta yeast res inactive.
For COc1ccccc1C/C(N)=N/OC(=O)c1cccs1 the results were aSyn yeast inh inactive, FUS suppressor inactive, TDP-43 yeast inh inconclusive and Abeta yeast res inactive.
For Cc1cccc(C)c1OCc1cc(=O)n2c3c(sc2n1)CCCC3 the results were FUS suppressor inactive, TDP-43 yeast inh 35.5µM and Abeta yeast res inactive.
`C/C(=N\O)c1cc(Cl)cc(Cl)c1O` gave aSyn yeast inh inconclusive, FUS suppressor inactive, TDP-43 yeast inh 14µM and Abeta yeast res inactive.
`O=C(COC(=O)/C=C/c1ccc(C(F)(F)F)cc1)NC1CC1` gave aSyn yeast inh inactive, FUS suppressor inactive, TDP-43 yeast inh 6.31µM and Abeta yeast res inactive.
`Cc1ccc(S(=O)(=O)CCC(=O)OCc2ccc(Cl)cc2)cc1` gave aSyn yeast inh inactive, TDP-43 yeast inh 25µM and Abeta yeast res inactive.
CC(Cl)OC(=O)Nc1cccc2cccnc12 (stereo not given) was read as aSyn yeast inh inactive.
